# Measured values reported in article PMC5700166.
# Where a chain is given by its changes, count along the chain named.
# Tests used:
# Test in all cases: protein-binding microarray (PBM); PBM: ~300 nM protein, 6 mM HEPES pH 7.8, 80 mM KCl, 0.5 mM EDTA, 0.5 mM EGTA, 6% glycerol, 35 ng/ul poly-dIdC, 1% milk, 1 h, room temperature; Ap Aiptasia and Nv Nematostella (sea anemones) / Co Capsaspora / Aq Amphimedon (sponge) / Dm Drosophila / Hu human; RHD is the Rel homology domain; high values mean tight binding
# Conditions in all cases: dsDNA, one strand shown
# [1] = biological target: T1, GST-Aq-NF-kB (Amphimedon queenslandica, UniProt A9Y5G7 2-389)
# T1 sequence: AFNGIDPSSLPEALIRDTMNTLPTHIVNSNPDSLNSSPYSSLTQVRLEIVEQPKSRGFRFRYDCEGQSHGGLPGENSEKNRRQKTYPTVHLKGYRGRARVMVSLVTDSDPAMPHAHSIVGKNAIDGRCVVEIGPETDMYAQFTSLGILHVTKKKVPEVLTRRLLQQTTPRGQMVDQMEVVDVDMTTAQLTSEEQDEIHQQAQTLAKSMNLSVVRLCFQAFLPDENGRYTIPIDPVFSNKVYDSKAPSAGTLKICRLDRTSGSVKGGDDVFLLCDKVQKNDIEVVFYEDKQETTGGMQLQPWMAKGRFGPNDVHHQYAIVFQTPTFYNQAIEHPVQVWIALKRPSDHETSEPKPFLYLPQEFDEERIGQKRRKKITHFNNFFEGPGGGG
# [2] = biological target: T2, GST-Ap-NF-kB RHD (Exaiptasia pallida (Aiptasia), UniProt A0A913YAJ5 2-422)
# T2 sequence: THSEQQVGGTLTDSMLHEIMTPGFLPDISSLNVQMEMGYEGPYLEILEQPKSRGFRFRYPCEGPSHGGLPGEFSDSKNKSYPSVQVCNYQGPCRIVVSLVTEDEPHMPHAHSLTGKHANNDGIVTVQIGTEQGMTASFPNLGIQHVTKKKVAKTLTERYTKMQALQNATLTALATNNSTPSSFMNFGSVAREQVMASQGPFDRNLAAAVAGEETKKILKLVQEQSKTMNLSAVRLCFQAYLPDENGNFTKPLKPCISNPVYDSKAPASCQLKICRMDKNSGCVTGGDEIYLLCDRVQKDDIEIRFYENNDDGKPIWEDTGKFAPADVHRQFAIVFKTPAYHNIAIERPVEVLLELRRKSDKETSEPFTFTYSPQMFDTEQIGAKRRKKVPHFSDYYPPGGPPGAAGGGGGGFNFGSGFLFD
# [3] = biological target: T3, GST-Nv-NF-kB (Cys allele) (Nematostella vectensis, UniProt E5G601 2-411)
# T3 sequence: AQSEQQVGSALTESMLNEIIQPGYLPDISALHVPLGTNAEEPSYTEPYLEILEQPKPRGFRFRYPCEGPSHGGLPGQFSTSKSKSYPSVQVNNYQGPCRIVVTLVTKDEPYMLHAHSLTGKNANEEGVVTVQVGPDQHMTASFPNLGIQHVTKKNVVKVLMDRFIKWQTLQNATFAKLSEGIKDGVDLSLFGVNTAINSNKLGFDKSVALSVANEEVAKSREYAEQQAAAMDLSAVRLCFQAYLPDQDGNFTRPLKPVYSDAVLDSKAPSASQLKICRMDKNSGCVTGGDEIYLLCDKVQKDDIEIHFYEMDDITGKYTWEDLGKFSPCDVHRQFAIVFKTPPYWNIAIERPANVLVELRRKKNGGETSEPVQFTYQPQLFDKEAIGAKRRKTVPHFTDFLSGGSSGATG
# [4] = biological target: T4, GST-Nv-NF-kB (Ser allele) (Nematostella vectensis, UniProt A7UNT2 2-411)
# T4 sequence: T3 sequence with Q21R, C66S, S207N, E215Q, V217A, E225K, A268E, D399E
# [5] = biological target: GST-Hu-p50 (Homo sapiens, UniProt P19838 7-356)
# [6] = biological target: T5, GST-Co-NF-kB (Capsaspora owczarzaki, UniProt F1ARL5 200-546)
# T5 sequence: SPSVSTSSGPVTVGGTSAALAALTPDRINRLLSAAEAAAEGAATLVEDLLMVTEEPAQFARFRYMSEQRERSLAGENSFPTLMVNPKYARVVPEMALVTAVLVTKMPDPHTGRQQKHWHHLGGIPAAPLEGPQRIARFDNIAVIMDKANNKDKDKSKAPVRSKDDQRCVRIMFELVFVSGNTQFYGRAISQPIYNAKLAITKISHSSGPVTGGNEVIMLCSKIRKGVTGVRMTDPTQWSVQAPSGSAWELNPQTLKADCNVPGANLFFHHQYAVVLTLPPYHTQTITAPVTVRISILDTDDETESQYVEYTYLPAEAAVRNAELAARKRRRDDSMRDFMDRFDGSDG
# Chain of GST-Hu-p50 (P19838 7-356): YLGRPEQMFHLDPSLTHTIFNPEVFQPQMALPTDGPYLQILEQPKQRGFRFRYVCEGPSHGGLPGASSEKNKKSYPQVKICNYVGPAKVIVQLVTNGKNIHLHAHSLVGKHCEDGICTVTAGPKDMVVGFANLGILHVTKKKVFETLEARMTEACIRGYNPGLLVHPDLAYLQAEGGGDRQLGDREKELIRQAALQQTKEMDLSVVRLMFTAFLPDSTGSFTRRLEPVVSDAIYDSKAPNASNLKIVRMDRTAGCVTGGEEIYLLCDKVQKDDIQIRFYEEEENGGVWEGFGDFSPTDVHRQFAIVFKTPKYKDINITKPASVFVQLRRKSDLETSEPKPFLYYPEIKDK
Sequence,binding signal [1] [z-score],binding signal [2] [z-score],binding signal [3] [z-score],binding signal [4] [z-score],binding signal [5] [z-score],binding signal [6] [z-score]
CCGATTAACATCAGGAAATCTCCTGATGTTAATCGGGTCTTGATTCGCTTGACGCTGCTG,1.25,,,,,
CCGATTAACATCAAGGAATCTCCTGATGTTAATCGGGTCTTGATTCGCTTGACGCTGCTG,1.78,,,,,
CCGATTAACATCAAAGGGGCTACTGATGTTAATCGGGTCTTGATTCGCTTGACGCTGCTG,3.2,2.79,3.08,2.12,3.13,
CCGATTAACATCAGATATTACCCTGATGTTAATCGGGTCTTGATTCGCTTGACGCTGCTG,4.82,2.58,3.48,3.01,2.16,2.75
CCGATTAACATCAGAATTCTCCCTGATGTTAATCGGGTCTTGATTCGCTTGACGCTGCTG,4.02,2.74,4.1,3.64,3.58,2.57
CCGATTAACATCAGGAAGCTCCCTGATGTTAATCGGGTCTTGATTCGCTTGACGCTGCTG,3.72,1.2,1.37,,1.33,
CCGATTAACATCAAAATTTCCAGTGATGTTAATCGGGTCTTGATTCGCTTGACGCTGCTG,1.04,,,,1.16,
CCGATTAACATCAAAATTTTCCATGATGTTAATCGGGTCTTGATTCGCTTGACGCTGCTG,1.14,,,,,
CCGATTAACATCAGTCCCACAGATGATGTTAATCGGGTCTTGATTCGCTTGACGCTGCTG,1.95,1.45,1.55,,2.52,
CCGATTAACATCAGATGGGAAAATGATGTTAATCGGGTCTTGATTCGCTTGACGCTGCTG,2.28,2.47,4.24,5.39,2.37,2.47
CCGATTAACATCAAGGAAAAGCCTGATGTTAATCGGGTCTTGATTCGCTTGACGCTGCTG,1.11,,,,,
CCGATTAACATCAGCTAGTCCCTTGATGTTAATCGGGTCTTGATTCGCTTGACGCTGCTG,3.06,3.99,3.63,2.09,2.73,
CCGATTAACATCACTCTTTTCCCTGATGTTAATCGGGTCTTGATTCGCTTGACGCTGCTG,2.63,2.32,3.09,4.46,1.85,2.99
CCGATTAACATCAGAAATGCCCATGATGTTAATCGGGTCTTGATTCGCTTGACGCTGCTG,1.69,,,,1.76,
CCGATTAACATCAGCTATTTCCCTGATGTTAATCGGGTCTTGATTCGCTTGACGCTGCTG,3.31,2.08,3.01,3.4,1.83,2.17
CCGATTAACATCAGGGGAGTGGATGATGTTAATCGGGTCTTGATTCGCTTGACGCTGCTG,2.85,3.01,2.86,3.98,2.9,1.84
CCGATTAACATCAGGGAAACAAATGATGTTAATCGGGTCTTGATTCGCTTGACGCTGCTG,3.12,1.7,3.05,3.17,1.97,4.61
CCGATTAACATCAGGGAAAGATATGATGTTAATCGGGTCTTGATTCGCTTGACGCTGCTG,5.22,2.67,4.29,4.52,3.62,4.56
